The campaign covered roughly 290,000 compounds. About 11,000 (3.8%) were called active. The full list was thinned out, with actives kept by preference. Values without a mark were called inactive.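 How the source made its calls: active means mean replicate inhibition above about 79%, with every replicate also reaching it (limit read from the data); inconclusive means only one of the two criteria met; inactive means mean below limit and not every replicate reaching it.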
Molecular target: FAD-linked sulfhydryl oxidase ALR (Homo sapiens) (UniProt P55789)
Experiment: inhibitors of human ALR sulfhydryl oxidase, primary screen, biochemical, H2O2 detection, HRP-luminol luminescence, single point (AID 485317)
Details: purified ALR, DTT oxidation, hits give high values, concentration not given here

Chain of FAD-linked sulfhydryl oxidase ALR (Homo sapiens) (P55789 whole entry, looked up): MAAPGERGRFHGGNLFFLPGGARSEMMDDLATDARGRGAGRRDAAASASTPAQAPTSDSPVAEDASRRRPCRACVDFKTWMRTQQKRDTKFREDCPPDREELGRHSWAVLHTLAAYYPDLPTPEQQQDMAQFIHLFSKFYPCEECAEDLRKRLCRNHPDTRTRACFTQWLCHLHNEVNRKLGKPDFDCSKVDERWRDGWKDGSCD

Structure (SMILES)	inhibition
NC(=O)CSc1nnc(NC(=O)c2ccc3ccccc3c2)s1	-2.49%
O=C(COc1ccc(Cl)cc1)Nc1ccc2c(c1)OCO2	-11.8%
C/C(=N\NC(=O)c1cccnc1)c1ccc(-c2ccccc2)cc1	-25.7%
CCN(C(=O)COC(=O)/C=C/c1nc2ccccc2s1)C1CCS(=O)(=O)C1 (centres undefined)	94.6% (active)
CCOc1ccccc1NC(=O)Cc1cccs1	-14.8%
COc1ccc(C(=O)NC(Cc2ccc(OC(=O)c3ccc(OC)cc3)cc2)C(=O)O)cc1 (centres undefined)	15.2%
O=S(=O)(O)Oc1c[nH]c2ccccc12	-3.63%
Cc1ccccc1-c1cc(C(=O)NCC2CC2)n(CC2CC(c3cccnc3)=NO2)n1 (centres undefined)	10.4%
Cc1ccc(S(=O)(=O)NCCC(=O)NCc2ccc(Cl)cc2)cc1C	-3.37%
O=C(NC(=S)Nc1ccc(Br)cc1F)C1CCCCC1	-2.71%
CC(C)CN(C(=O)c1ccc2c(c1)OCO2)C1CCS(=O)(=O)C1 (centres undefined)	3.07%
Cc1ccccc1NC(=O)CNc1ccccc1N1CCCCC1	87.1% (active)
CCCn1c(CCNc2nc(-c3ccc(OC)cc3)cs2)nc2ccccc21	12.7%
COc1ccc(Cn2c(=S)[nH]c3cc(C(=O)NCCCN4CCOCC4)ccc3c2=O)cc1	7.86%
COc1ccc(CCNC(=O)CS(=O)(=O)Cc2nc(-c3ccc(C)cc3)oc2C)cc1OC	21.5%
Cc1cc(C(=O)NC2CC(C)(C)Cc3c2cnn3-c2ccccc2)n[nH]1 (centres undefined)	92.1% (active)
Cc1cc(C)c(/C=C2\C(=O)Nc3ccccc32)[nH]1	98.9% (active)
N#Cc1ccc(C2=CC(=O)C[C@H](c3ccc(Cl)cc3)C2)cc1	-5.77%
Cc1nc(SCc2ccc(F)cc2)c([N+](=O)[O-])[nH]1	1.42%
COc1ccc2[nH]c3ccc(OC)cc3c2c1	97.3% (active)
CCOC(=O)C1Nc2ccc(C(F)(F)F)cc2C2C=CCC12 (centres undefined)	-11.3%
CCn1c(SCc2ccccc2)nc2c(c1=O)SCC2	90.4% (active)
NC1=NC(c2ccc([N+](=O)[O-])cc2)N(c2ccc(F)cc2)C(N)=N1 (centres undefined)	-1.48%
COc1ccc(-c2nn(-c3ccccc3)cc2CN2CCCO2)c(F)c1	83.5% (active)

Structure (SMILES)	inhibition
CN(C(=O)CSc1nc(C2CC2)nc2ccccc12)c1nc(-c2ccccc2)cs1	98.6% (active)
CCOc1ccc(C(=O)Nc2cc(Cl)ccc2-n2cncn2)cc1OC	-4.75%
Cn1c(CCN2CCCC2)nc2cc(NS(=O)(=O)c3ccccc3)ccc21	-0.934%
Cc1ccc(/C=N/NC(=O)CSc2ccccn2)o1	3.05%
Cc1ccc2nc(-c3ccncc3)cc(C(=O)Nc3ccncc3)c2c1	-3.42%
COc1ccc(C(=O)O)cc1S(=O)(=O)NC1CCN(Cc2ccccc2)CC1	-0.811%
COc1ccccc1OCCNC(=O)C(CCSC)NC(=O)COc1ccccc1 (centres undefined)	0.393%
CCCCCCNC(=O)CSc1nccn1Cc1ccccc1	-0.072%
Cc1cccc(CSc2nnc(C)c(=O)n2N)c1	-4.99%
Cc1c(C)c(C)c(S(=O)(=O)NCCc2ccccn2)c(C)c1C	3.53%
O=C(N/N=C/c1ccc2c(c1)OCO2)c1ccc(Cn2cc([N+](=O)[O-])cn2)o1	29.3%
Cc1occc1C(=O)Nc1cccc(S(=O)(=O)N2CCOCC2)c1	-1.99%
N=C(N)SCc1cccc2ccccc12	99.3% (active)
COc1ccccc1C(=O)NC(CCSC)C(=O)N1CCN(C/C=C/c2ccccc2)CC1 (centres undefined)	-15.9%
Cc1ccc(S(=O)(=O)NCC(=O)NNC(=O)c2ccc(Br)cc2)cc1C	-2.29%
CC1(C)O[C@@H]2[C@H](O1)[C@@H](COS(=O)(=O)O)O[C@H]2n1cnc2c(=O)[nH]cnc21	-3.87%
CC(OC(=O)c1ccc(S(=O)(=O)N2CCOCC2)cc1)c1ccccc1 (centres undefined)	-21.1%
COc1ccccc1CNC(=O)c1ccc(Cl)c(S(=O)(=O)N2CCCC2)c1	-3.23%
COC(=O)c1cccc(C(=O)N2CCCC(Nc3ccc4c(c3)OCCO4)C2)c1 (centres undefined)	93.9% (active)
COc1ccc(CNC(=O)/C(C#N)=C/c2cccc(OC)c2OC)cc1	12.6%
COc1cc(/C=N/O)cc(Br)c1OCc1cccc(Cl)c1	-0.717%
Cc1ccccc1NC(=O)Cc1nc(COC(=O)c2cccnc2Cl)cs1	31.8%
COc1ccc(C(=O)OCC(=O)c2cc(C)n(CC3CCCO3)c2C)cc1[N+](=O)[O-] (centres undefined)	-3.78%
CCC(C)c1ccccc1N1CC(C(=O)N2CCN(S(=O)(=O)c3ccc(F)cc3)CC2)CC1=O (centres undefined)	1.3%

Structure (SMILES)	inhibition
Cc1cc(Nc2ccc(Cl)cc2)nc(N2CCOCC2)n1	-2.6%
COc1cccc(-c2nc(CS(=O)CC(=O)NCc3ccc(F)cc3)c(C)o2)c1 (centres undefined)	98.8% (active)
O=C(CC(n1cncn1)C(Cl)(Cl)Cl)c1ccc([N+](=O)[O-])cc1 (centres undefined)	9.46%
CCOc1cc(/C=C2\C(=N)N3N=C(C)SC3=NC2=O)ccc1OCCOc1ccccc1	-3.65%
COc1ccc(N/N=C2/CCCCC2=O)cc1	99.4% (active)
CSC(=S)N/N=C/c1c[nH]c2ccccc12	64.4%
O=C1NN(c2ccccc2)C(=O)/C1=C/c1ccc(-c2cccc(C(=O)O)c2)o1	98.7% (active)
O=C(CSc1nc2ccc(Nc3nc(N4CCOCC4)nc(N4CCOCC4)n3)cc2s1)NCc1ccco1	98.7% (active)
O=C(NCCCN1CCOCC1)c1cnn2c(-c3ccccc3)cc(-c3ccccc3)nc12	94.1% (active)
Cc1cccc(NC(=O)c2nc(S(=O)(=O)Cc3ccccc3)ncc2Cl)c1	4.68%
Cc1cccc(NC(=O)CSc2nc3[nH]ncc3c(=O)[nH]2)c1	1.74%
O=C1Nc2ccccc2/C1=C/c1ccnc2ccccc12	-5.03%
Cc1nc2ccccc2c(=O)n1-c1ccc(F)c(NC(=O)c2cccs2)c1	-7.89%
Cc1nn(CC#N)c(=O)n1N(C)c1ncc(C(F)(F)F)cc1Cl	0.914%
COC(=O)c1ccc(NS(=O)(=O)c2cc3c4c(c2)C(C)C(=O)N4CCC3)cc1 (centres undefined)	-2.24%
COc1ccc(S(=O)(=O)N2CCN(C(C)C(=O)Nc3ccc(C(C)C)cc3)CC2)cc1 (centres undefined)	-3.15%
Cc1ccc2nc(N3C(=O)C(O)=C(C(=O)c4ccco4)C3c3cccc(O)c3)sc2c1 (centres undefined)	71.5%
O=C(Cn1c(=O)sc2ccccc21)Nc1nc2c(s1)CCCC2	42.4%
CC(CNC(=O)Cn1cnc2c(OCc3ccccc3)ncnc21)c1ccccc1 (centres undefined)	-1.23%
c1ccc2c(CNn3cnnc3)cccc2c1	-6.4%
COC(=O)[C@]1(CC(C)C)N[C@H](c2ccc(SC3CCCCC3)cc2)[C@@H]2C(=O)N(C)C(=O)[C@@H]21	-4.22%
Cc1csc2nc(O)c(C(=O)NCCN3CCOCC3)c(=O)n12	7.69%
COc1ccc(NC(=O)CSc2nc(SC)ns2)c(OC)c1	84.5% (active)
CC(NC(=O)c1cccc(S(=O)(=O)N2CCc3ccccc3C2)c1)c1ccco1 (centres undefined)	-3.35%

Structure (SMILES)	inhibition
NCCCCCC(=O)N/N=C/c1ccc2nccnc2c1	0.997%
CCOC(=O)N1CCN(CC(=O)c2c(C)[nH]c3ccccc23)CC1	-13%
O=C(Cn1cnc2ccccc2c1=O)NNC(=O)c1ccccc1F	29.2%
COc1ccc(-c2csc(NC(=O)COC(=O)c3ccc(Br)o3)n2)cc1	53.6%
COc1ccc(/C=C/C(=O)Nc2cccnc2)cc1OC	-0.926%
COc1ccc(S(=O)(=O)N(C)C[C@H]2Oc3ccc(NS(=O)(=O)c4cccs4)cc3CC(=O)N([C@H](C)CO)C[C@H]2C)cc1	-0.0995%
Cc1n[nH]c(=O)c2c(NC(=O)CSc3ccccc3F)oc(C)c12	1.87%
COc1ccc(C)cc1NC(=O)c1cc(-c2ccccc2)nc2c1cnn2C(C)C	-1.17%
CCOc1ccc2[nH]c(C(=O)N/N=C/c3cccc(OC)c3OC)cc2c1	-44.7%
CCC(=O)NC(=S)Nc1ccc(NC(=O)c2ccco2)c(Cl)c1	-18.1%
CC[N+](C)(CC)CCC[n+]1c(-c2ccccc2)c2cc(N)ccc2c2ccc(N)cc21	90.7% (active)
CCCCn1c(N)c(N(CCOC)C(=O)CSCC(=O)Nc2cccc(C)c2)c(=O)[nH]c1=O	6.91%
Cc1nc2ccc(NC(=O)c3cccc(S(=O)(=O)N4CCOCC4)c3)cc2s1	-4.99%
Cc1ccc(Cc2nnc(SCC(=O)Nc3ccc(C)cc3C)[nH]c2=O)cc1	-13.1%
O=C(NCCC1CCCCN1S(=O)(=O)c1ccc(Cl)cc1)C(=O)NCc1ccco1 (centres undefined)	-1.02%
O=S1(=O)CC/C(=N\Nc2ccc(F)cc2)c2ccsc21	98.3% (active)
O=C(NCC(c1cccs1)N1CCOCC1)c1cc(Cl)ccc1[N+](=O)[O-] (centres undefined)	-35.8%
Cc1nnc(NC(=O)CSc2nc(C3CCCCC3)nc3ccccc23)s1	-39.6%
COc1ccc(CC(=O)OC(C)C(=O)Nc2ccc(S(N)(=O)=O)cc2)cc1 (centres undefined)	-3.25%
Cc1ccc(-c2nc(CS(=O)CC(=O)NC3CCCC3)c(C)o2)cc1 (centres undefined)	99.1% (active)
COc1cc(CC(=O)Nc2nc(-c3ccc(F)c(F)c3)cs2)cc(OC)c1OC	0.225%
CCCc1nnc(SCC(=O)Nc2ccc(C(=O)OCC)cc2)o1	99.2% (active)

Source: PubChem BioAssay AID485317 (Broad Institute, 2010)
